{"source": "PubChem BioAssay AID556", "about": "(SRMLSC, 2006)", "tested_on": "diphosphomevalonate decarboxylase (Streptococcus pneumoniae D39)", "assay": "S. pneumoniae DPM-DC inhibitors, primary screen, biochemical, PK/LDH-coupled NADH fluorescence (AID 556);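 as to inhibition: kinetic rate of NADH fluorescence loss reporting ADP formed by the decarboxylase; 0% = full reaction rate with carrier and 100% = no-substrate background rate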", "conditions": "purified DPM-DC, at 10 µM", "key": {"[1]": {"conditions": "stronger effect = higher value unless noted"}, "[2]": {"conditions": "measured here: pilot screen trials, stronger effect = higher value"}}, "note": "The whole screen tested about 65,000 compounds, of which about 320 (0.49%) were called active.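 The calls were made as follows: active = the 320 compounds with the highest percent inhibition in the single-dose primary screen, excluding strongly autofluorescent ones (cut at about 32% in these data); inactive = the rest, inconclusive results apart.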 The list comes from a sample in which actives are over-represented; it also holds similar structures and randomly drawn compounds.", "data": [{"smiles": "c1ccc(CCc2nc(-c3ccncc3)no2)cc1", "values": [{"measurement": "inhibition", "setting": "[1]", "value": "inactive"}]}, {"smiles": "Cc1ccccc1CN1CCN(CC(=O)NCc2ccccn2)C1=O", "values": [{"measurement": "inhibition", "setting": "[1]", "value": "inactive"}]}, {"smiles": "COc1ccc2c(c1)C(C)=CC(C)(C)N2C(=O)CNCc1ccc2c(c1)OCO2", "values": [{"measurement": "inhibition", "setting": "[1]", "value": "7% (inactive)"}]}, {"smiles": "CC(C)c1nc2oc3c(N4CCN(C)CC4)ncnc3c2c2c1CCC2", "values": [{"measurement": "inhibition", "setting": "[1]", "value": "inactive"}]}, {"smiles": "Cc1cccc(C)c1NC(=O)CCCSc1nnc(-c2ccco2)n1-c1ccccc1", "values": [{"measurement": "inhibition", "setting": "[1]", "value": "inactive"}]}, {"smiles": "NC(=O)c1ccsc1NC(=O)c1ccco1", "values": [{"measurement": "inhibition", "setting": "[1]", "value": "9% (inactive)"}]}, {"smiles": "Cc1cc(C)c(C#N)c(SCS(=O)c2ccc(C(C)(C)C)cc2)n1", "note": "(stereo not given)", "values": [{"measurement": "inhibition", "setting": "[1]", "value": "inactive"}]}, {"smiles": "O=C(CCS(=O)(=O)c1cccc2nonc12)NCCc1ccccc1Cl", "values": [{"measurement": "inhibition", "setting": "[1]", "value": "inactive"}]}, {"smiles": "CCC1=C(C(=O)OC)C(c2cc(OC)ccc2OC)C(C#N)=C(N)O1", "note": "(stereo not given)", "values": [{"measurement": "inhibition", "setting": "[1]", "value": "0% [measured here: pilot screen trials, stronger effect = higher value]"}, {"measurement": "outcome", "setting": "[1]", "value": "inactive"}]}, {"smiles": "CCCN1C(=O)C(NC(C)=O)c2cc(OC)ccc21", "note": "(stereo not given)", "values": [{"measurement": "inhibition", "setting": "[1]", "value": "40% (active)"}]}, {"smiles": "COCCCN1C(=O)c2ccc(C(=O)Nc3ccc(OC)cc3OC)cc2C1=O", "values": [{"measurement": "inhibition", "setting": "[1]", "value": "inactive"}]}, {"smiles": "CCC(=O)c1ccc(OCC(O)CN2C(=O)NC(C)(C)C2=O)cc1", "note": "(stereo not given)", "values": [{"measurement": "inhibition", "setting": "[1]", "value": "inactive"}]}, {"smiles": "CC1(C)CC(=O)C=C(NCc2ccncc2)C1", "values": [{"measurement": "inhibition", "setting": "[1]", "value": "2.5% [measured here: pilot screen trials, stronger effect = higher value]"}, {"measurement": "outcome", "setting": "[1]", "value": "inactive"}]}, {"smiles": "Cn1c(=NC(=O)C2CC2)sc2cc(F)cc(F)c21", "values": [{"measurement": "inhibition", "setting": "[1]", "value": "inactive"}]}, {"smiles": "CCCC(=O)N=c1sc2cccc(F)c2n1C", "values": [{"measurement": "inhibition", "setting": "[1]", "value": "inactive"}]}, {"smiles": "Cn1c(=NC(=O)c2ccco2)sc2cccc(F)c21", "values": [{"measurement": "inhibition", "setting": "[1]", "value": "37% (active)"}]}, {"smiles": "c1ccc(-n2ncc3c2ncn2c(C4CCCCC4)nnc32)cc1", "values": [{"measurement": "inhibition", "setting": "[1]", "value": "inactive"}]}, {"smiles": "CC(=O)Nn1cc2c(=O)n(C)c(=O)n(C)c2c1", "values": [{"measurement": "inhibition", "setting": "[1]", "value": "inactive"}]}, {"smiles": "COc1cc(C(=O)N(Cc2ccc(N(C)C)cc2)C2CCS(=O)(=O)C2)cc(OC)c1OC", "note": "(stereo not given)", "values": [{"measurement": "inhibition", "setting": "[1]", "value": "inactive"}]}, {"smiles": "COc1ccc(OCC(=O)N2CCOCC2)cc1", "values": [{"measurement": "inhibition", "setting": "[1]", "value": "inactive"}]}, {"smiles": "CCCCOC(=O)Nc1nccs1", "values": [{"measurement": "inhibition", "setting": "stronger effect = higher value", "value": "1% (inactive)"}, {"measurement": "inhibition", "setting": "[2]", "value": 4.5, "unit": "%"}]}, {"smiles": "CN(C)CCNC(CC(=O)Nc1ccc(Cl)c(Cl)c1)C(=O)O", "note": "(stereo not given)", "values": [{"measurement": "inhibition", "setting": "[1]", "value": "inactive"}]}, {"smiles": "COc1cc(Cl)cc(C2NC(=O)NC(C)=C2C(=O)NCc2ccccc2)c1O", "note": "(stereo not given)", "values": [{"measurement": "inhibition", "setting": "[1]", "value": "12% (inactive)"}]}, {"smiles": "CCOc1ccc(C2C(C(=O)NC)=C(C)Nc3nc4ccccc4n32)cc1OC", "note": "(stereo not given)", "values": [{"measurement": "inhibition", "setting": "[1]", "value": "inactive"}]}, {"smiles": "Cc1onc(-c2ccccc2)c1C(=O)Nc1ccccc1C#N", "values": [{"measurement": "inhibition", "setting": "[1]", "value": "5% (inactive)"}]}, {"smiles": "CC(=O)N1CCc2cc(S(=O)(=O)Nc3ccccc3N3CCN(C)CC3)ccc21", "values": [{"measurement": "inhibition", "setting": "[1]", "value": "1% (inactive)"}]}, {"smiles": "CC(c1cccnc1)N(CCN(C)C)C(=O)Nc1ccc(Cl)c(Cl)c1", "note": "(stereo not given)", "values": [{"measurement": "inhibition", "setting": "[1]", "value": "inactive"}]}, {"smiles": "COc1ccc(C(CNC(=O)c2cccnc2SC)N2CCOCC2)cc1", "note": "(stereo not given)", "values": [{"measurement": "inhibition", "setting": "[1]", "value": "inactive"}]}, {"smiles": "COc1cc(C2C(C(=O)Nc3ccccc3OC)=C(C)Nc3ncnn32)ccc1O", "note": "(stereo not given)", "values": [{"measurement": "inhibition", "setting": "[1]", "value": "inactive"}]}, {"smiles": "Cc1cc(NC(=O)CSc2nnc(-c3ccc(Cl)s3)o2)no1", "values": [{"measurement": "inhibition", "setting": "[1]", "value": "inactive"}]}, {"smiles": "COc1ccc(OCCCC(=O)Nc2nnc(C3CCCO3)s2)cc1", "note": "(stereo not given)", "values": [{"measurement": "inhibition", "setting": "[1]", "value": "inactive"}]}, {"smiles": "O=C(Nc1ccccc1N1CCN(C(=O)c2ccccc2)CC1)c1ccc2c(c1)OCO2", "values": [{"measurement": "inhibition", "setting": "[1]", "value": "inactive"}]}, {"smiles": "Cc1ccc(C)c(S(=O)(=O)N2CC(=O)Nc3ccccc32)c1", "values": [{"measurement": "inhibition", "setting": "[1]", "value": "inactive"}]}, {"smiles": "COc1ccc(S(=O)(=O)N2CCOCC2)cc1C(=O)Nc1nc2ccccc2s1", "values": [{"measurement": "inhibition", "setting": "[1]", "value": "6% (inactive)"}]}, {"smiles": "N#Cc1cccc(NC(=O)CCC2CCCC2)c1", "values": [{"measurement": "inhibition", "setting": "[1]", "value": "inactive"}]}, {"smiles": "CCCCn1nc(C(=O)N2CCc3ccccc32)c2ccccc2c1=O", "values": [{"measurement": "inhibition", "setting": "stronger effect = higher value", "value": "4% (inactive)"}, {"measurement": "inhibition", "setting": "[2]", "value": 2, "unit": "%"}]}, {"smiles": "Cc1cc(C)nc(SCc2nnc(SCC(=O)OC3CCCCC3)o2)n1", "values": [{"measurement": "inhibition", "setting": "[1]", "value": "inactive"}]}, {"smiles": "Cc1ccc2cc3cc(C(=O)N4CCCCCC4)oc3nc2c1", "values": [{"measurement": "inhibition", "setting": "[1]", "value": "33% (active)"}]}, {"smiles": "O=C(c1cc(-c2cccs2)on1)N1CCCCC1", "values": [{"measurement": "inhibition", "setting": "[1]", "value": "inactive"}]}, {"smiles": "COc1ccc(-n2c(Cc3cccn3C)nnc2SCC(=O)Nc2cc(C)cc(C)c2)cc1", "values": [{"measurement": "inhibition", "setting": "[1]", "value": "inactive"}]}, {"smiles": "CC(C)c1nc(-c2ccccn2)no1", "values": [{"measurement": "inhibition", "setting": "[1]", "value": "inactive"}]}, {"smiles": "CCOC(=O)c1ccc(N2C(=O)CC(Sc3nc(O)c(CC)c(=O)[nH]3)C2=O)cc1", "note": "(stereo not given)", "values": [{"measurement": "inhibition", "setting": "[1]", "value": "inactive"}]}, {"smiles": "CCOC(=O)c1ccc(N2C(=O)CC(N3CC(C)OC(C)C3)C2=O)cc1", "note": "(stereo not given)", "values": [{"measurement": "inhibition", "setting": "[1]", "value": "inactive"}]}, {"smiles": "CC(=O)NCC(=O)N(C)C(C(=O)Nc1ccc2c(c1)OCCO2)c1ccccc1", "note": "(stereo not given)", "values": [{"measurement": "inhibition", "setting": "[1]", "value": "inactive"}]}, {"smiles": "O=C(O)c1ccc(-n2cccc2)cc1O", "values": [{"measurement": "inhibition", "setting": "[1]", "value": "1% (inactive)"}]}, {"smiles": "CCC(c1nnnn1Cc1ccccc1)N(Cc1cc2cc(OC)ccc2[nH]c1=O)CC1CCCO1", "note": "(stereo not given)", "values": [{"measurement": "inhibition", "setting": "[1]", "value": "5% (inactive)"}]}, {"smiles": "COc1cccc(C2/C(=C(/O)c3ccncc3)C(=O)C(=O)N2CCCN(C)C)c1", "note": "(stereo not given)", "values": [{"measurement": "inhibition", "setting": "[1]", "value": "16% (inactive)"}]}, {"smiles": "CCOC(=O)CCCNC(=O)CN1C(=O)NC(CCc2ccccc2)C1=O", "note": "(stereo not given)", "values": [{"measurement": "inhibition", "setting": "[1]", "value": "inactive"}]}, {"smiles": "CCOc1ccc(-c2nnn(CC(=O)N3CCN(c4ccc(F)cc4)CC3)n2)cc1OCC", "values": [{"measurement": "inhibition", "setting": "[1]", "value": "0% [measured here: pilot screen trials, stronger effect = higher value]"}, {"measurement": "outcome", "setting": "[1]", "value": "inactive"}]}, {"smiles": "Cc1ccc(N2CCN(c3ccc(C)cc3)C2c2ccccn2)cc1", "values": [{"measurement": "inhibition", "setting": "[1]", "value": "inactive"}]}, {"smiles": "COc1ccc2[nH]c(=O)c(CN(CC3CCCO3)C(=O)Nc3ccccc3)cc2c1", "note": "(stereo not given)", "values": [{"measurement": "inhibition", "setting": "[1]", "value": "33% (active)"}]}, {"smiles": "CC1(C)CC(CCC(=O)Nc2ccccc2Cl)C(=O)O1", "note": "(stereo not given)", "values": [{"measurement": "inhibition", "setting": "[1]", "value": "inactive"}]}, {"smiles": "CCOC(=O)c1sc(NC(=O)c2cc(S(=O)(=O)N3CCOCC3)ccc2C)nc1C", "values": [{"measurement": "inhibition", "setting": "[1]", "value": "11% (inactive)"}]}, {"smiles": "COc1ccc(OC)c(NC(=O)CN2CCN(C(=O)c3ccco3)CC2)c1", "values": [{"measurement": "inhibition", "setting": "[1]", "value": "inactive"}]}, {"smiles": "CCOC(=O)CNC(=O)CSc1nnc(COc2ccc(Cl)cc2)n1CC", "values": [{"measurement": "inhibition", "setting": "[1]", "value": "2% (inactive)"}]}, {"smiles": "Cn1c2c(c(=O)n(C)c1=O)C1c3ccccc3OCC1C(C)(C)O2", "note": "(stereo not given)", "values": [{"measurement": "inhibition", "setting": "[1]", "value": "10% (inactive)"}]}, {"smiles": "N#CCCN1CCN(S(=O)(=O)c2ccc(S(=O)(=O)N3CCCC3)cc2)CC1", "values": [{"measurement": "inhibition", "setting": "[1]", "value": "7% (inactive)"}]}, {"smiles": "O=C(O)CCCC(=O)Nc1ccccc1-n1ccnc1", "values": [{"measurement": "inhibition", "setting": "[1]", "value": "inactive"}]}, {"smiles": "CSc1ccc(NC(=O)N2CC(C)OC(C)C2)cc1", "note": "(stereo not given)", "values": [{"measurement": "inhibition", "setting": "[1]", "value": "inactive"}]}, {"smiles": "CN(CC(=O)NC1CCCCC1)S(=O)(=O)c1cccc2cccnc12", "values": [{"measurement": "inhibition", "setting": "[1]", "value": "inactive"}]}, {"smiles": "CCOC(=O)c1c(-n2cnnn2)sc(C)c1C", "values": [{"measurement": "inhibition", "setting": "[1]", "value": "2% (inactive)"}]}, {"smiles": "O=C(c1cc(-c2cccc(O)c2)on1)N1CCc2ccccc2C1", "values": [{"measurement": "inhibition", "setting": "[1]", "value": "1% (inactive)"}]}, {"smiles": "COc1ccc(C2CC(c3ccc(Cl)cc3Cl)Nc3nc(N)nn32)cc1OC", "note": "(stereo not given)", "values": [{"measurement": "inhibition", "setting": "[1]", "value": "inactive"}]}, {"smiles": "Cc1cc(=O)[nH]c(=S)[nH]1", "values": [{"measurement": "inhibition", "setting": "[1]", "value": "inactive"}]}, {"smiles": "COc1ccc(-n2nnc3c(=O)n(CC(=O)N4CCC(Cc5ccccc5)CC4)cnc32)cc1", "values": [{"measurement": "inhibition", "setting": "[1]", "value": "inactive"}]}]}
